In the library only some 2.7% were active in any assay of this set; here they are far more common.
HepG2 viability – counter-screen for TGF-b inhibitors: cytotoxicity in HepG2 cells | HepG2 CAGA-GFP viability, ATP luminescence, 18 h | Potency, µM (doses to about 46.1 µM), most hits filed as cytotoxic | 410,000 compounds, 0.76% hits
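HepG2 CAGA-GFP cells (1000/well, DMEM with 1% FBS) received compound, then TGF-beta at 500 pg/mL final, and were incubated 18 hours at 37 degrees C. Viability was read by CellTiter-Glo luminescence. Media-only wells were set as complete cell-killing and DMSO as no toxicity.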
S2 tox – cell viability loss in ATXN counter-screen. S2 cells (HEK-293 line with an ATXN2-luciferase reporter) viability, CellTiter-Fluor protease fluorescence, 24 h. Potency, µM (series often up to 56.7 µM), most hits filed as cytotoxic. 400,000 compounds, 0.49% hits. AID 651635; note: nearly all actives have a fitted effect of over 40% in size
ATXN2 expr inh – inhibitors of ATXN2 expression; HEK-293 ATXN2-luciferase reporter, luminescence, 24 h; Potency, µM (titrated, usually from 57 µM), most hits filed as inhibitors; 360,000 compounds, 0.72% hits; note: nearly all actives have a fitted effect of over 55% in size
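qHTS (up to 57 uM final) was run with 24 h compound exposure of reporter cells at 37 °C. Each well was multiplexed: SteadyGlo luminescence measured ATXN2-luciferase expression after a fluorogenic Gly-Phe-AFC viability readout (25 uM final).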
ALOX12 inh – inhibitors of human 12S-lipoxygenase ALOX12. P18054. purified 12hLO, xylenol orange hydroperoxide absorbance. Potency, µM (doses to about 108 µM), hits mostly inhibitors. 580,000 compounds, 1.1% hits
Target sequence (P18054 whole entry, looked up): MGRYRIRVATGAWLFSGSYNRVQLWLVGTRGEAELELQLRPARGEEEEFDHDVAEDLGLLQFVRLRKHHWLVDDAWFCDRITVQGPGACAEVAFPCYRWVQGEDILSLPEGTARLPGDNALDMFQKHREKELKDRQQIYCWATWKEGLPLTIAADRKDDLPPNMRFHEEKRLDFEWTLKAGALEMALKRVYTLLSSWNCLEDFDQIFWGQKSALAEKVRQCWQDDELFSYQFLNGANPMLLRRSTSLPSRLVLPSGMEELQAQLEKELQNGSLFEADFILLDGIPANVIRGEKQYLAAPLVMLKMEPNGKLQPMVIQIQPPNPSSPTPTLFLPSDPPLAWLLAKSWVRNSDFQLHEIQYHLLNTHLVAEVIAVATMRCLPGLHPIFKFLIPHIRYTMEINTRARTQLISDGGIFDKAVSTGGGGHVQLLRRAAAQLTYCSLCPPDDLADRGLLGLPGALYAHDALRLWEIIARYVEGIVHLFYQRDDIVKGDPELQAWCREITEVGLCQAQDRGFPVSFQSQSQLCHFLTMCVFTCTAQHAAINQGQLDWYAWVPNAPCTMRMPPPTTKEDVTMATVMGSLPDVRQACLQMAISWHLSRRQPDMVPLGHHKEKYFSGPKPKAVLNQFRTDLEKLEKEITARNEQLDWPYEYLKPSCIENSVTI
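Purified human 12hLO (150 nM final) in 25 mM Hepes, 0.01% Triton X-100, pH 7.0 was preincubated 15 min at room temperature with compound. Then 40 uM arachidonic acid was added, 30 min. Hydroperoxide was read by Fe-XO absorbance ratio 573/405 nm.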
TGFb SMAD3 inh – blocks TGF-b signaling; HepG2 CAGA-GFP TGF-b/SMAD3 reporter, GFP fluorescence, 18 h; TGF-beta stimulated, 500 pg/mL final; Potency, µM (highest dose often 46.1 µM), usual class: inhibitors; 410,000 compounds, 1.2% hits; AID 588855; note: nearly all actives have a fitted effect of over 65% in size
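HEPG2 CAGA-GFP reporter cells (1000/well, DMEM with 1% FBS) received compounds, then recombinant TGF-beta at 500 pg/mL final for 18 hours at 37 degrees C. Per-cell GFP summed per well was normalised to unstimulated and stimulated DMSO controls before curve fitting.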
Numbers stand for hits; 0 = inactive; ? = inconclusive; - = no result given; ! = not confirmed by another sample; [ ] = remark or other dose. Calls come from the whole dose curve; as a rule, active = well fitted curve in the direction sought with a large enough effect; inconclusive = small, poorly fitted or top-dose-only effect, or another doubt; inactive = no such curve, though single readings can be large; an effect the other way counts as inactive or inconclusive.

SMILES | HepG2 viability | S2 tox | ATXN2 expr inh | ALOX12 inh | TGFb SMAD3 inh
O=C(c1cc(C2CC2)[nH]n1)N1CCc2nn(Cc3ccccc3)c(=O)n2CC1 | - | - | - | 0 | -
Cc1ccc(C(=O)O)cc1NC(=O)c1ccco1 | - | - | - | 0 | -
C=CCn1c(SCCO)nc2c1c(=O)n(C)c(=O)n2C | - | - | - | 0 | -
Cc1cc2c(-c3cccc(OC(C)C)c3)nc(-c3c(C)noc3C)cc2[nH]1 | - | - | - | 0 | -
CC(C)C(=O)N1CCN(C(=O)c2cn(C)c3ccccc23)CC1 | - | - | - | 0 | -
O=C(N/N=C/c1ccccc1O)c1ccc2c(c1)OCO2 | 0 | 0 | ? | 0 | 0
C[C@H](NC(=O)C(C#N)=Cc1cccc(Br)n1)c1ccccc1 | - | - | 22µM | ? | -
NC(=S)N1OC[C@@H]2COc3ccc4ccccc4c3[C@@H]21 | 0 | 0 | 14µM | 0 | ?
Cc1cc(Br)cc2c1N(Cc1ccccc1OC(C)C)C(=O)C2=O | 10µM | - | - | 4.5µM! | -
O=CN1Cc2nc3ccccc3n2-c2cc(Br)ccc21 | - | - | - | 0 | -
CC(C)c1ccc(C(C)NC(=O)Cn2nnn(-c3ccccc3)c2=O)cc1 (stereo not given) | - | - | - | 0 | -
COc1ccc(OC)c(Nc2c3c(nc4ccccc24)CCC3)c1 | 0 | ? | 0 | 0 | 11µM!
Cc1nc(NC(=O)c2ccco2)sc1C(=O)O | 5µM | 0 | 0 | 0 | 0
Cc1nn(-c2ccccn2)c2c1C(c1ccccc1Cl)C1=C(N2)c2ccccc2C1=O (stereo not given) | 0 | 2.2µM | ? | 0 | 0
CC(C)CC1C(=O)N(Cc2cn(Cc3ccco3)nn2)CCS(=O)(=O)N1Cc1ccc(-c2cccc(CO)c2)cc1 (stereo not given) | 0 | - | ? | 22µM | 0
CCn1c2ccccc2c2cc(C3C(C#N)=C(N)Oc4n[nH]c(COC)c43)ccc21 (stereo not given) | 4µM | 0 | 2.5µM | 0 | 10µM
CN(C)C(=S)SC(=S)N(C)C | - | 2.5µM | 2.5µM | ? | -
CCN(CC)CCNS(=O)(=O)c1ccc(OC)c(Br)c1 | 0 | 0 | 0 | 3.5µM | 0
CN(C)CCNc1nc2c(c(=O)n(C)c(=O)n2C)n1Cc1ccc(Cl)cc1 | - | - | - | 0 | -
CNC(=O)CCn1ncc2cc(OCc3ccccc3-c3ccc(F)cc3C)ccc21 | - | - | - | 63µM | -
O=C1CC(=Nc2ccc([N+](=O)[O-])cc2)NN1c1c(Cl)cc(Cl)cc1Cl | 0 | 0 | - | 31.6µM | 15.8µM
CN(C)S(=O)(=O)c1cccc(CSc2nnc(-c3ccc(Cl)cc3)n2N)c1 | - | - | - | 0 | -
CCn1cnc2cc(NCc3ccc(N(C)C)cc3)ccc21 | 7.08µM! | ? | ? | 0 | 10µM
COc1ccc(NC(=O)c2ncoc2-c2cccc(Cl)c2)c(OC)c1 | - | - | - | 0 | -
COCCN1C(=O)c2ccccc2NC1c1cc2ccccc2[nH]c1=O (stereo not given) | - | - | - | 0 | -
SMILES | HepG2 viability | S2 tox | ATXN2 expr inh | ALOX12 inh | TGFb SMAD3 inh
CCN1CCCC1CNC(=O)C(=O)Nc1ccc2cc[nH]c2c1 (stereo not given) | - | - | - | 0 | -
COc1ccc2c(-c3ccccc3)cc(SCC(=O)NCC(C)C)nc2c1 | - | - | - | 0 | -
O=C(/C=C/C=C/c1ccco1)c1ccc(N2CCOCC2)cc1 | - | - | - | 5µM | -
O=C(c1cccc(Cl)c1)c1nn(-c2ccccc2)c(=O)cc1C(F)(F)F | 0 | ? | 25.1µM | ? | 0
O=C1OC(c2cc(I)c(O)c(I)c2)(c2cc(I)c(O)c(I)c2)c2ccccc21 | - | - | - | 10µM | -
Fc1ccc(CNC(=S)NC2CCCCCC2)cc1 | 0 | 0 | 0 | ? | 0
COc1cc(/C=N/NC(=O)/C(=C\c2ccc([N+](=O)[O-])cc2)NC(=O)c2ccccc2)cc(OC)c1O | 0 | 0 | 0 | ? | 0
O=C(Nc1c(Cl)cc2c(c1Cl)Cc1cc([N+](=O)[O-])ccc1-2)C(Cl)Cl | 0 | ? | 0 | 0 | 7.1µM
COc1cc(CN2CCCCC2)ccc1OCc1ccccc1 | 0 | 0 | 0 | ? | 0
COc1ccc(N2CCN(C(=O)CNC(=O)Cc3ccccc3)CC2)cc1 | 0 | 0 | 0 | 0 | ?
c1ccc(C(CN2CCOCC2)c2ccccc2)cc1 | 0 | 0 | 0 | ? | 0
CCOCCOc1cc(NCc2ccccc2)c2ncn(C(C)C)c2c1 | 0 | ? | ? | ? | ?
CCCCCCNC(=O)O[C@H]1Cn2c(=O)n(CCCCCC)c(=O)n2[C@@H]2CN(S(=O)(=O)c3ccc(C)cc3)C[C@]12O | 22.4µM | - | ? | ? | ?
O=C(NCC1CCCO1)c1cc2c(=O)[nH]c(-c3ccccc3)cn2n1 (stereo not given) | - | - | - | 0 | -
O=C(Nc1cn[nH]c1-c1nc2ccc(CN3CCOCC3)cc2[nH]1)NC1CC1 | - | - | 5.4µM | ? | -
COc1cc(/C=C2\CCCc3c2nc2ccccc2c3C(=O)O)cc(Br)c1O | 0 | ? | 0 | 50µM | 0
Cc1ccc(N(NC(=O)C(O)(c2ccccc2)c2ccccc2)C(=O)CCl)cc1 | 15.8µM | 17.8µM | 28.2µM | 0 | ?
O=C(O)/C=C/C(=O)Nc1ccc(N2CCOCC2)cc1 | - | - | - | 31.6µM | -
CS(=O)(=O)c1ccc(C(=O)OCC(=O)Nc2cc(C(F)(F)F)ccc2Cl)cc1[N+](=O)[O-] | 0 | - | - | - | 8.91µM
Cc1cc(O)c(C(C)C)cc1C1(c2cc(C(C)C)c(O)cc2C)OC(=O)c2ccccc21 | 14.1µM | - | ? | ? | 12.6µM
c1ccc(-n2cc(CN3CCCCC3c3ccccn3)nn2)cc1 (stereo not given) | - | - | - | 20µM | -
CCOC(=O)C(NC(=O)/C=C/c1ccc2cc(OC)ccc2c1)C(=O)OCC | - | - | - | 0 | -
COC1=CC(=O)c2c(ccc3ncnc(N)c23)C1=O | 1.4µM | 3.5µM | 2.8µM | ? | 0.89µM
Cc1cccnc1NC(=O)c1ccc(C2SCCCS2)cc1 | - | - | - | 0 | -
O=C(CSc1nnc(C2CCCCC2)n1-n1cccc1)Nc1ccccc1 | - | - | - | 0 | -
SMILES | HepG2 viability | S2 tox | ATXN2 expr inh | ALOX12 inh | TGFb SMAD3 inh
CC(Cc1c[nH]c2ccccc12)NC(=O)CCNc1nc(Cl)nc2nc[nH]c12 (stereo not given) | - | - | - | 0 | -
CCN1/C(=C\C(=S)Nc2ccccc2)Sc2ccccc21 | 0 | ? | 0 | 32µM | 11µM
COc1ccccc1CCC(=O)N1CCC2(CC1)NC(=O)N(c1ccccc1)N2 | - | - | - | 2µM | -
Cc1cc(=O)[nH]c(N=N/C(=N/Nc2ccccc2C)c2ccccc2)n1 | 0 | ? | 2.5µM | 0 | 0
C=CCN(Cc1ccccc1OCC)C(=O)c1ccc(N(C)S(C)(=O)=O)cc1 | - | - | - | 0 | -
CC(c1nc2ccccc2[nH]1)n1c(=O)c(-c2ccco2)nc2ccccc21 (stereo not given) | - | - | - | 12.6µM | -
CCc1ccc(CCC(=O)N2CCCC2)cc1 | - | - | - | 0 | -
O=C(C=Cc1cccc(Cl)c1)c1ccccc1 | 18µM | 0 | 0 | 0 | ?
CCOc1ccc2nc(N3CCCC(C(=O)NCCc4ccc(OC)cc4OC)C3)sc2c1 (stereo not given) | 0 | - | - | 0 | 17.8µM
O=C(O)c1ccc(C=Nc2ccc(Br)cc2)cc1 | - | - | - | 0 | -
CNC(=S)NCCc1ccccc1 | 0 | 0 | 0 | ? | 0
COc1ccc(Cl)cc1/C=C1/C(=O)ON=C1C | 0 | 0 | 0 | 32µM | 0
Cc1ccc(Cn2c(=O)n(CCCC(=O)NCc3ccc4c(c3)OCO4)c(=O)c3ccccc32)cc1 | - | - | - | 0 | -
Cc1cnc(CNc2ncncc2-c2ccc3c(c2)OCO3)cn1 | - | - | - | 0 | -
C=CC(=O)Nc1cccc(N(C)c2ccnc(Nc3ccc(N4CCN(C)CC4)cc3)n2)c1 | 0 | 16µM | ? | - | 5µM
